Source: PubChem BioAssay (NCI)
About 79,000 compounds went through this panel and 15% of them were active in at least one assay; those are over-represented in the sample as a whole. Active and inactive are the calls of the source. Cut-off read from the data, not from the text of the source: active = growth inhibition above about 70%; inactive = the rest.

Columns and labels:
[1] = NCI Yeast Anticancer Drug Screen. Data for the rad52 strain (AID 147);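 note: 0% = growth of vehicle-treated control cultures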; conditions: S. cerevisiae rad52 mutant growth inhibition, stronger effect = higher value
In short: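 Growth of repair-deficient yeast cells was compared between compound-treated and vehicle-treated cultures to give percent inhibition.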

[2] = NCI Yeast Anticancer Drug Screen. Data for the wt1 strain (AID 149);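 note: 0% = growth of vehicle-treated wt1 cultures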; conditions: S. cerevisiae wt1 strain (SPY 50644) growth inhibition, stronger effect = higher value
In short: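 Using yeast strain wt1, compound-induced growth inhibition was determined against vehicle-treated cultures.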

[3] = NCI Yeast Anticancer Drug Screen. Data for the rad50EPP+ strain (AID 151);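 note: 0% = growth of vehicle-treated control cultures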; conditions: S. cerevisiae rad50 mutant strain, stronger effect = higher value
In short: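 Measured: growth inhibition of rad50EPP+ yeast. Reference: vehicle-treated controls. Screen uses strains with defined genetic alterations in DNA damage repair or cell cycle control.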

[4] = NCI Yeast Anticancer Drug Screen. Data for the mgt1 strain (AID 153); conditions: S. cerevisiae mgt1 mutant growth inhibition, stronger effect = higher value
In short: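 Compounds were applied to mgt1 mutant yeast, and growth was then compared against vehicle-treated control cultures to give percent inhibition.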

[5] = NCI Yeast Anticancer Drug Screen. Data for the rad50 strain (AID 155);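 note: 0% = growth of vehicle-only cultures of the same strain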; conditions: S. cerevisiae rad50 strain growth inhibition, stronger effect = higher value
In short: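 Relative growth inhibition (compound vs vehicle) was measured in yeast with a defined repair-gene alteration.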

[6] = NCI Yeast Anticancer Drug Screen. Data for the mec2-1 strain (AID 157); conditions: S. cerevisiae mec2-1 strain, stronger effect = higher value
In short: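 Compounds were applied to mec2-1 yeast cells. Their growth was then compared with that of vehicle-treated cultures to give growth inhibition.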

[7] = NCI Yeast Anticancer Drug Screen. Data for the rad14 strain (AID 159);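 note: 0% = growth of vehicle-treated control cultures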; conditions: S. cerevisiae rad14 strain growth inhibition, stronger effect = higher value
In short: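 Screen for anticancer potential: a yeast strain altered in DNA damage repair is grown with compound, and reduced growth is quantified against vehicle controls.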

[8] = NCI Yeast Anticancer Drug Screen. Data for the sgs1 mgt1 strain (AID 161);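 note: 0% = growth of cultures given vehicle only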; conditions: S. cerevisiae sgs1 mgt1 strain, stronger effect = higher value
In short: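 This yeast growth screen uses a strain with defined DNA-repair lesions; compound-treated growth is compared with vehicle-treated growth.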

[9] = NCI Yeast Anticancer Drug Screen. Data for the CLN2oe strain (AID 163);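 note: 0% = growth of vehicle-only control cultures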; conditions: S. cerevisiae CLN2oe strain, stronger effect = higher value
In short: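 Cells of an engineered yeast line with disturbed cell-cycle regulation are treated with compound. Inhibition of growth is then calculated relative to the vehicle-treated reference.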

[10] = NCI Yeast Anticancer Drug Screen. Data for the cln2 rad14 strain (AID 165);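 note: 0% = growth equal to vehicle treated cultures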; conditions: S. cerevisiae cln2 rad14 strain, stronger effect = higher value
In short: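 Strain: cln2 rad14 yeast, altered in cell cycle control and DNA damage repair. Read-out: growth inhibition vs vehicle.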

[11] = NCI Yeast Anticancer Drug Screen. Data for the bub3 strain (AID 167); conditions: S. cerevisiae bub3 mutant strain, stronger effect = higher value
In short: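 Screening used yeast with an engineered genetic alteration affecting cell cycle control. Compound-exposed cultures were compared with vehicle cultures, and reduced growth was taken as inhibition.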

[12] = NCI Yeast Anticancer Drug Screen. Data for the mlh1 strain (AID 171);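 note: 0% = growth of vehicle-treated control cultures of the same strain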; conditions: S. cerevisiae mlh1 strain growth inhibition, stronger effect = higher value
In short: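 Test agents were incubated with yeast bearing a defined DNA damage repair or cell cycle control alteration; values are growth inhibition normalised to vehicle-treated cultures.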

[13] = NCI Yeast Anticancer Drug Screen. Data for the sgs1 strain (AID 173);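 note: 0% = growth of vehicle-only control cultures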; conditions: S. cerevisiae sgs1 mutant, stronger effect = higher value
In short: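 Strain with an altered DNA repair or cell cycle pathway exposed to compound. Growth then measured. Value = inhibition versus vehicle control.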

[14] = NCI Yeast Anticancer Drug Screen. Data for the mlh1 rad18 strain (AID 175); conditions: S. cerevisiae mlh1 rad18 strain growth inhibition, stronger effect = higher value
In short: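 A repair-deficient yeast strain is exposed to test compound, and growth is scored relative to vehicle-treated controls.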

[15] = NCI Yeast Anticancer Drug Screen. Data for the rad18 strain (AID 177); conditions: S. cerevisiae rad18 mutant growth inhibition, stronger effect = higher value
In short: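 DNA-repair-defective yeast; compound treatment; growth inhibition scored against vehicle.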

[16] = at 5.0 µM (retest, dose inferred, filed as 0.5)
[17] = at 50.0 µM (retest, dose inferred, filed as 5.0)

Measured: growth inhibition

COc1cc2oc3ccccc3c(=O)c2cc1CSc1ccccc1N
active: [11]; [17] 71% | [11]; at 50.0 µM 72.4% | [11]; at 100.0 µM 74%
inactive: [1]; at 1.2 µM -1% | [1]; at 3.7 µM 1% | [1]; at 11.0 µM 1% | [1]; at 33.0 µM 8% | [1]; at 100.0 µM 8% | [2]; at 1.2 µM -1% | [2]; at 3.7 µM -1% | [2]; at 11.0 µM -1% | [2]; at 33.0 µM -2% | [2]; at 100.0 µM 0% | [3]; at 1.2 µM -5% | [3]; at 3.7 µM 1% | [3]; at 11.0 µM 4% | [3]; at 33.0 µM 14% | [3]; at 100.0 µM 16% | [4]; at 1.2 µM 1% | [4]; at 3.7 µM 0% | [4]; at 11.0 µM -2% | [4]; at 33.0 µM -2% | [4]; at 100.0 µM 6% | [5]; at 1.2 µM 0% | [5]; at 3.7 µM 0% | [5]; [16] 9% | [5]; at 11.0 µM 1% | [5]; at 33.0 µM 6% | [5]; [17] 26% | [5]; at 50.0 µM 44.9% | [5]; at 100.0 µM 7% | [6]; at 1.2 µM -2% | [6]; at 3.7 µM -1% | [6]; [16] 8% | [6]; at 11.0 µM -1% | [6]; at 33.0 µM 2% | [6]; [17] 8% | [6]; at 50.0 µM -19.2% | [6]; at 100.0 µM 15% | [7]; at 1.2 µM 0% | [7]; at 3.7 µM -6% | [7]; at 11.0 µM -5% | [7]; at 33.0 µM -18% | [7]; at 100.0 µM -16% | [8]; [16] 3% | [8]; [17] 48% | [8]; at 50.0 µM 39.8% | [9]; at 1.2 µM -4% | [9]; at 3.7 µM 3% | [9]; at 11.0 µM -1% | [9]; at 33.0 µM 2% | [9]; at 100.0 µM 3% | [10]; [16] 2% | [10]; [17] 34% | [10]; at 50.0 µM 27.5% | [11]; at 1.2 µM -1% | [11]; at 3.7 µM 2% | [11]; [16] 4% | [11]; at 11.0 µM 35% | [11]; at 33.0 µM 54% | [12]; at 1.2 µM -5% | [12]; at 3.7 µM 0% | [12]; at 11.0 µM -1% | [12]; at 33.0 µM 2% | [12]; at 100.0 µM -7% | [13]; at 1.2 µM 1% | [13]; at 3.7 µM 1% | [13]; at 11.0 µM 5% | [13]; at 33.0 µM 15% | [13]; at 100.0 µM 20% | [14]; [16] 15% | [14]; [17] 31% | [14]; at 50.0 µM 39.9% | [15]; at 1.2 µM -14% | [15]; at 3.7 µM -7% | [15]; at 11.0 µM -12% | [15]; at 33.0 µM 8% | [15]; at 100.0 µM 3%
